Out of some 39,000 compounds screened, about 500 (1.3%) were called active. This excerpt belongs to a sample that is enriched for actives.

The subject of this experiment is S. aureus RN4220. The experiment is described as follows: growth inhibition call (relative growth <= 0.2). Conditions: 50 µM.
Turning to `CC(=O)O[C@@H]1[C@@H]2OC(=O)[C@H](OC(C)=O)[C@@H]2O[C@H]1n1ccc(=O)[nH]c1=O`, the growth inhibition call is “inactive”.
To `COc1ccc(S(=O)(=O)Nc2ccc3c(c2)CC(=O)N([C@@H](C)CO)C[C@H](C)[C@@H](CN(C)S(C)(=O)=O)O3)cc1` belongs “inactive”; to `COc1ccc(S(=O)(=O)Nc2ccc3c(c2)[C@H]2C[C@@H](CC(=O)NCC4CC4)O[C@H](CO)[C@H]2O3)cc1`, “inactive”; to `CN(C)CC#Cc1cncc(C(=O)NN)c1`, “inactive”.
Take `Cc1n[nH]c(=S)[nH]c1=O`: the growth inhibition call was “inactive”.
Turning to `CCOC(=O)OC(C)OC(=O)C1N2C(=O)C(NC(=O)C(N)c3ccccc3)C2SC1(C)C.Cl` (centres undefined), the growth inhibition call is “active”.
As to `COc1ccc2c3c([nH]c2c1)[C@H](CO)N(Cc1ccc(cc1)Cl)C[C@]13CCN(CC1)Cc1ccccc1`, the growth inhibition call is “inactive”.
For `O=C(C[C@H]1CC[C@H]2[C@@H](COC[C@@H](O)CN2C(=O)Nc2ccc(Cl)cc2)O1)NCCc1ccncc1`, the growth inhibition call is “inactive”.
To `C[C@@H]1CCCCO[C@@H](CN(C)C(=O)Nc2ccccc2)[C@@H](C)CN([C@@H](C)CO)C(=O)c2cc(NC(=O)Nc3ccc(C(F)(F)F)cc3)ccc2O1` belongs “inactive”; to `COc1cc2nc(N3CCCN(Cc4ccccc4)CC3)nc(Nc3ccc(F)c(Cl)c3)c2cc1OC`, “inactive”; to `COc1ccc(NC(=O)N(C)C[C@H]2Oc3c(NC(=O)c4ccc(-c5nccs5)cc4)cccc3C(=O)N([C@@H](C)CO)C[C@H]2C)cc1`, “inactive”.
To `N#CC(c1ccc(Cl)cc1)c1c(Cl)cc(-n2ncc(=O)[nH]c2=O)cc1Cl` (centres undefined) belongs “active”; to `COc1ccccc1NC(=O)C1=C(C)N=C(SCC(=O)Nc2ccccc2[N+](=O)[O-])C(C#N)[C@@H]1c1ccccc1F` (some centres undefined), “inactive”.
As to `Brc1ccc(CSc2c[nH]c3ccccc23)cc1`, the growth inhibition call was “active”.
In the case of `CO[C@@]1(NC(=O)[C@@H](C(=O)O)c2ccc(O)cc2)C(=O)N2C(C(=O)O)=C(CSc3nnnn3C)CO[C@@H]21`, the growth inhibition call was “inactive”.
Next, `C[C@@H]1CN([C@H](C)CO)C(=O)c2cccc(NS(C)(=O)=O)c2O[C@H]1CN(C)C(=O)Nc1ccc(C(F)(F)F)cc1`: “inactive”.
For the molecule `C[C@H]1CCCCO[C@H](CN(C)C(=O)Nc2ccc(F)cc2)[C@@H](C)CN([C@@H](C)CO)C(=O)c2cc(NC(=O)Nc3cccc4ccccc34)ccc2O1`, the growth inhibition call was “inactive”.
For the molecule `NC(Cc1c[nH]c2ccccc12)C(=O)O` (centres undefined), the growth inhibition call was “inactive”.
Take `CO[C@@H]1CN(C)C(=O)c2cc(NC(=O)Nc3cccc(Cl)c3)ccc2OC[C@H](C)N(C(=O)Nc2c(C)noc2C)C[C@H]1C`: the growth inhibition call was “inactive”.
Consider `Cc1c2oc3c(C)ccc(C(=O)OC(C)C4NC(=O)C(C(C)C)N(C)C(=O)CN(C)C(=O)C5CCCN5C(=O)C(C(C)C)NC4=O)c3nc-2c(C(=O)OC(C)C2NC(=O)C(C(C)C)N(C)C(=O)CN(C)C(=O)C3CCCN3C(=O)C(C(C)C)NC2=O)c(N)c1=O` (centres undefined), for which the growth inhibition call was “active”.
Consider `CC(C)NC(=O)N(C)C[C@@H]1Oc2ccc(NC(=O)C3CCCCC3)cc2C(=O)N([C@@H](C)CO)C[C@@H]1C`, for which the growth inhibition call is “inactive”.
For the molecule `CO[C@@H]1CN(C)C(=O)c2ccc(NC(=O)c3ccc(F)cc3)cc2OC[C@@H](C)N(C(=O)CN(C)C)C[C@@H]1C`, the growth inhibition call was “inactive”.
As to `CC[C@H]1OC(=O)[C@H](C)[C@@H](O[C@H]2C[C@@](C)(OC)[C@@H](O)[C@H](C)O2)[C@H](C)[C@@H](O[C@@H]2O[C@H](C)C[C@H](N(C)C)[C@H]2O)[C@](C)(OC)C[C@@H](C)C(=O)[C@H](C)[C@@H](O)[C@]1(C)O`, the growth inhibition call is “active”.
For the molecule `C[C@@H]1CN([C@@H](C)CO)C(=O)c2cc(NC(=O)c3ccncc3)ccc2O[C@@H](C)CCCCO[C@@H]1CN(C)S(=O)(=O)c1cn(C)cn1`, the growth inhibition call was “inactive”.
Turning to `N[C@@H]1CC[C@@H](CCn2cc(C3(O)CCCC3)nn2)O[C@H]1CO`, the growth inhibition call was “inactive”.
In the case of `C[C@H]1CN([C@@H](C)CO)C(=O)c2cccc(NC(=O)Nc3ccc(C(F)(F)F)cc3)c2O[C@@H]1CN(C)C(=O)Nc1ccccc1`, the growth inhibition call is “active”.
As to `Cc1cc(CC(=O)O)n(C)c1C(=O)c1ccc(Cl)cc1`, the growth inhibition call is “inactive”.
With `Cn1cnc(CCNC(=O)C[C@@H]2CC[C@H]3[C@@H](COC[C@H](O)CN3C(=O)Nc3ccc(C(F)(F)F)cc3)O2)c1`, the growth inhibition call was “inactive”.
In the case of `COc1ccccc1C#Cc1ccc2c(c1)O[C@@H](CN(C)C(C)=O)[C@H](C)CN([C@@H](C)CO)S2(=O)=O`, the growth inhibition call is “inactive”.
To `CC(C)NC(=O)Nc1ccc2c(c1)C(=O)N([C@@H](C)CO)C[C@H](C)[C@@H](CN(C)Cc1ccccc1)OCCCC[C@H](C)O2` belongs “inactive”.
Next, `COC(=O)c1c(C)c2c(c(C)c1OC)OC(=O)c1c(C)c(Cl)c(OC)c(Cl)c1O2`: “inactive”; `C[C@@H]1CN([C@H](C)CO)S(=O)(=O)c2ccc(C#Cc3ccccc3)cc2O[C@@H]1CN(C)C(=O)CN(C)C`: “active”.
Regarding `CON=C(C(=O)NC1C(=O)N2C(C(=O)OC(C)OC(C)=O)=C(COC(N)=O)CSC12)c1ccco1` (centres undefined), the growth inhibition call is “inactive”.
Turning to `O=C(O)P(=O)(O)O`, the growth inhibition call is “active”.
Consider `COc1ccc(NC(=O)N(C)C[C@@H]2Oc3ccc(NC(=O)CCN4CCOCC4)cc3C(=O)N([C@H](C)CO)C[C@H]2C)cc1`, for which the growth inhibition call is “inactive”.
`C[C@H](CO)N1C[C@H](C)[C@H](CN(C)CC2CC2)OCCCC[C@H](C)Oc2ccc(NC(=O)Nc3ccc(C(F)(F)F)cc3)cc2C1=O`: the growth inhibition call is “inactive”.
As to `C[C@]1(C(=O)NCC(F)(F)F)c2ccccc2C(=O)N(Cc2cc(C(F)(F)F)cc(C(F)(F)F)c2)[C@H]1c1ccc(CO)cc1`, the growth inhibition call is “inactive”.
Take `CC[C@H]1OC(=O)[C@H](C)[C@@H](O[C@H]2C[C@@](C)(OC)[C@@H](O)[C@H](C)O2)[C@@H](C)[C@@H](O[C@H]2O[C@H](C)C[C@H](N(C)C)[C@H]2O)[C@](C)(O)C[C@@H](C)C(=O)[C@H](C)[C@@H](O)[C@]1(C)O`: the growth inhibition call was “active”.
Consider `O=C1O[C@H](c2ccccc2)[C@H](c2ccccc2)N2[C@H]1[C@@H](C(=O)O)[C@]1(C(=O)Nc3ccc(Cl)cc31)[C@H]2c1ccc(F)cc1`, for which the growth inhibition call was “active”.
`CC(C)NC(=O)N[C@@H]1CC[C@H](CCN)O[C@@H]1CO`: the growth inhibition call is “inactive”.
To `NCCC(O)C(=O)NC1CC(N)C(OC2OC(CN)C(O)C(O)C2O)C(O)C1OC1OC(CO)C(O)C(N)C1O.O` (centres undefined) belongs “inactive”; to `C#CC[C@H](c1nc2cc(Cl)ccc2c(=O)n1Nc1ccccc1)N(CCCN)C(=O)c1cccc(Cl)c1F`, “active”.
For the molecule `CC(C)NC(=O)N(C)C[C@@H]1Oc2ccc(NC(=O)Cc3ccccc3)cc2CC(=O)N([C@H](C)CO)C[C@@H]1C`, the growth inhibition call was “inactive”.
Take `COc1ccc(NC(=O)Nc2ccc3c(c2)C(=O)N([C@@H](C)CO)C[C@@H](C)[C@@H](CN(C)C(=O)CCC(F)(F)F)OCCCC[C@@H](C)O3)cc1`: the growth inhibition call was “inactive”.
As for `CCCN(C)C[C@H]1OCCCC[C@@H](C)Oc2ccc(NC(=O)Nc3ccc(C(F)(F)F)cc3)cc2C(=O)N([C@@H](C)CO)C[C@H]1C`, the growth inhibition call was “inactive”.
As to `NC(=O)N/N=C/c1ccc([N+](=O)[O-])o1`, the growth inhibition call was “active”.
As for `C[C@H]1CCCCO[C@H](CN(C)C(=O)CCCN(C)C)[C@@H](C)CN([C@@H](C)CO)C(=O)c2cc(NC(=O)Nc3ccc(C(F)(F)F)cc3)ccc2O1`, the growth inhibition call is “inactive”.
On to `CC(C)(C)OC(=O)C[C@@H]1CC=CC[C@@H](CC(=O)NCCO)C(=O)N[C@@H](Cc2ccccc2)COC1=O`, for which the growth inhibition call is “inactive”.
Turning to `C(=N\n1cnnc1)/c1ccco1`, the growth inhibition call was “inactive”.
To `CCC(=C(c1ccccc1)c1ccc(OCCN(C)C)cc1)c1ccccc1.O=C(O)CC(O)(CC(=O)O)C(=O)O` belongs “active”; to `C[C@H]1CN([C@@H](C)CO)C(=O)c2cc(NC(=O)CCN3CCOCC3)ccc2O[C@@H]1CN(C)Cc1ccc2c(c1)OCO2`, “inactive”; to `Cc1ccc(S(=O)(=O)N(C)C[C@@H]2OCCCC[C@H](C)Oc3ccc(NC(=O)c4ccccc4)cc3C(=O)N([C@@H](C)CO)C[C@H]2C)cc1`, “inactive”.
With `COCC#Cc1cnc2c(c1)C(=O)N([C@H](C)CO)C[C@H](C)[C@@H](CN(C)C(=O)c1ccc3c(c1)OCO3)O2`, the growth inhibition call was “inactive”.
As for `C[C@H]1CN([C@@H](C)CO)C(=O)Cc2cc(NS(=O)(=O)c3ccc(F)cc3)ccc2O[C@@H]1CN(C)S(C)(=O)=O`, the growth inhibition call was “inactive”.
Consider `O=C(CCCCCCC(=O)N/N=C/c1cc(I)cc(I)c1O)NO`, for which the growth inhibition call is “inactive”.
For the molecule `C[C@H]1CN([C@@H](C)CO)C(=O)Cc2cc(NC(=O)Nc3cccc4ccccc34)ccc2O[C@@H]1CN(C)C(=O)Nc1ccc(F)cc1`, the growth inhibition call was “inactive”.
For `C[C@@H]1CN([C@@H](C)CO)C(=O)CCCn2nncc2CO[C@H]1CN(C)C(=O)Nc1ccc(C(C)(C)C)cc1`, the growth inhibition call is “inactive”.
Consider `CC(=O)OC1CC(OC(C)=O)C2(C)C(CC(OC(C)=O)C3(C)C4=CC(=O)OC(c5ccoc5)C4(C)CCC32)C1(C)C` (centres undefined), for which the growth inhibition call is “inactive”.
Turning to `C[C@H]1CN([C@@H](C)CO)C(=O)Cc2cc(NC(=O)CCCCCC(=O)Nc3ccccc3N)ccc2O[C@H]1CN(C)Cc1ccc(C(F)(F)F)cc1`, the growth inhibition call was “inactive”.
Regarding `NNC(=O)COc1ccccc1`, the growth inhibition call was “inactive”.
In the case of `C[C@@H]1CCCCO[C@@H](CN(C)Cc2ccccc2)[C@@H](C)CN([C@@H](C)CO)C(=O)c2cc(NS(=O)(=O)c3ccc(F)cc3)ccc2O1`, the growth inhibition call was “inactive”.
Take `CC(O)C1C(=O)N2C(C(=O)O)=C(SC3CNC(C(=O)N(C)C)C3)C(C)C12` (centres undefined): the growth inhibition call was “active”.
Take `COCC#Cc1ccc2c(c1)O[C@H](CN(C)C(=O)c1ccccc1F)[C@H](C)CN([C@H](C)CO)S2(=O)=O`: the growth inhibition call is “inactive”.
In the case of `Cc1nnc(NCCc2ccccc2)n(N)c1=O`, the growth inhibition call is “inactive”.

The values are drawn from the antibiotic and cytotoxicity screens of Wong et al. (2023).
